Read-out in assay [1]: Cytochrome P450 2C19 (Homo sapiens) (UniProt P33261)
Nature of the assay: CLD_CYP2C19_6hr: CellzDirect (CLD) Gene Expression Assay for xenobiotic metabolism (CYP2C19) at 6 hours (AID 2283678). In short, it runs like this:
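CYP2C19 transcript induction was quantified by quantitative nuclease protection assay with chemiluminescent read-out, 6 h after dosing. Cells were primary human hepatocytes from two donor preparations, given fresh dosing solutions daily in 0.2% DMSO vehicle. Activity was relative to DMSO.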

A short description of assay [2]: CCTE_Padilla_ZF_144hpf_TERATOSCORE: (Legacy) CCTE's 144 Hour Post-fertilization zebrafish Assay Teratoscore, Padilla Lab (AID 2283679; active = hit-call score of the fitted dose curve at least 0.9, where 1 is the maximum; inactive = score below 0.9;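 for AC50: zebrafish embryos with chorions exposed by immersion from 6-8 hpf to 5 dpf with daily renewal; teratogenicity score from eye scoring of death hatching and malformations at 144 hpf; higher score means more developmental defects relative to DMSO baseline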). In short, it runs like this: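 Larvae scored by eye at 144 hpf for death, hatching and malformations after a day in clean Hanks'. Before that, daily-renewed exposure at 80 uM (0.4% DMSO, 26C) from roughly 6-8 hpf through 5 dpf, 4 embryos per chemical.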

Read-out in assay [3]: HMG-CoA synthase (HMGCS2), HMGCS2 (gene 3158)
The assay can be described thus: CLD_HMGCS2_6hr: CellzDirect (CLD) Gene Expression Assay for HMG-CoA synthase (HMGCS2) at 6 hours (AID 2283682).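 Note: actives raise HMGCS2 transcript above the 0.2% DMSO vehicle baseline.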 In outline: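 HMGCS2 transcript induction read by quantitative nuclease protection with chemiluminescence, 6 h after dosing of primary human hepatocytes. Baseline was 0.2% DMSO vehicle; phase-contrast morphology gave a yes/no cytotoxicity annotation.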

Read-out in assay [4]: Cytochrome P450 2B6 (Homo sapiens) (UniProt P20813)
Nature of the assay: CLD_CYP2B6_24hr: CellzDirect (CLD) Gene Expression Assay for xenobiotic metabolism (CYP2B6) at 24 hours (AID 2283686). In short, it runs like this:
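qNPA chemiluminescent measurement of mRNA at 24 hours in human primary hepatocyte cultures from two donor preparations, with daily fresh dosing and 0.2% DMSO vehicle as baseline. Morphology-based cytotoxicity flagged yes/no.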

Read-out in assay [5]: Cytochrome P450 3A4 (Homo sapiens) (UniProt P08684)
The assay can be described thus: CLD_CYP3A4_24hr: CellzDirect (CLD) Gene Expression Assay for xenobiotic metabolism (CYP3A4) at 24 hours (AID 2283689). In short, it runs like this:
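CYP3A4 mRNA induction read by quantitative nuclease protection (chemiluminescence) 24 hr after dosing. Cultured human hepatocytes (two donor preparations) treated daily, vehicle 0.2% DMSO; phase-contrast morphology annotates cytotoxicity.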

Read-out in assay [6]: ABC Transporter (ABCB1), ABCB1 (gene 5243)
The assay can be described thus: CLD_ABCB1_48hr: CellzDirect (CLD) Gene Expression Assay for ABC Transporter (ABCB1) at 48 hours (AID 2283695). In short, it runs like this:
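ABCB1 mRNA was measured by quantitative nuclease protection assay (chemiluminescence) 48 h after dosing. Human hepatocyte cultures from two separate donors received fresh dosing solutions daily for two days, with 0.2% DMSO as vehicle. Positive-direction fit against DMSO.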

Read-out in assay [7]: Cytochrome P450 3A4 (Homo sapiens) (UniProt P08684)
Nature of the assay: CLD_CYP3A4_48hr: CellzDirect (CLD) Gene Expression Assay for xenobiotic metabolism (CYP3A4) at 48 hours (AID 2283698). In outline:
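CYP3A4 induction read by qNPA chemiluminescence after 48 h, with fresh dosing solutions on consecutive days, in cultured human hepatocytes (two donors). Vehicle 0.2% DMSO as baseline; microscopy-based cytotoxicity annotated yes/no alongside data.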

Read-out in assay [8]: Cytochrome P450 2C19 (Homo sapiens) (UniProt P33261)
Nature of the assay: CLD_CYP2C19_48hr: CellzDirect (CLD) Gene Expression Assay for xenobiotic metabolism (CYP2C19) at 48 hours (AID 2283700).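 Note: fitted upward so actives raise CYP2C19 mRNA above the 0.2% DMSO vehicle.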 In outline: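 CYP2C19 mRNA induction read by chemiluminescent quantitative nuclease protection assay after 48 h, with fresh compound added daily for two days to cultured human liver hepatocytes. Activity fitted upward against 0.2% DMSO vehicle.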

Read-out in assay [9]: ABC Transporter (ABCB1), ABCB1 (gene 5243)
The assay can be described thus: CLD_ABCB1_24hr: CellzDirect (CLD) Gene Expression Assay for ABC Transporter (ABCB1) at 24 hours (AID 2283684). In outline: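 ABCB1 mRNA induction versus 0.2% DMSO vehicle was read by qNPA chemiluminescence at 24 h. Cultured human hepatocytes from two donor preparations received daily fresh dosing, and phase-contrast cytotoxicity calls were annotated alongside the data.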

Read-out in assay [10]: sulfotransferase (SULT2A), SULT2A1 (gene 6822)
The assay can be described thus: CLD_SULT2A_24hr: CellzDirect (CLD) Gene Expression Assay for sulfotransferase (SULT2A) at 24 hours (AID 2283694). In short, it runs like this: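 mRNA is measured by qNPA: probe hybridisation, S1 nuclease digestion, chemiluminescence, in lysates from human primary hepatocytes harvested 24 h after daily dosing. Vehicle was 0.2% DMSO. Phase-contrast microscopy flagged cytotoxicity (yes/no).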

Read-out in assay [11]: glucuronosyltransferase (UGT1A1), UGT1A1 (gene 54658)
Nature of the assay: CLD_UGT1A1_24hr: CellzDirect (CLD) Gene Expression Assay for glucuronosyltransferase (UGT1A1) at 24 hours (AID 2283696). In outline: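 UGT1A1 transcript induction was measured by quantitative nuclease protection assay (chemiluminescence) in human hepatocyte cultures 24 h after daily fresh dosing, with 0.2% DMSO as vehicle and baseline.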

Read-out in assay [12]: Cytochrome P450 2C19 (Homo sapiens) (UniProt P33261)
Nature of the assay: CLD_CYP2C19_24hr: CellzDirect (CLD) Gene Expression Assay for xenobiotic metabolism (CYP2C19) at 24 hours (AID 2283687).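 Note: activity means mRNA induction above DMSO vehicle baseline.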 In short, it runs like this:
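CYP2C19 mRNA was quantified by qNPA chemiluminescence after 24 h of daily dosing of cultured human primary hepatocytes from two donors; vehicle was 0.2% DMSO, and increases over DMSO baseline were fitted.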

Read-out in assay [13]: Broad substrate specificity ATP-binding cassette transporter ABCG2 (Homo sapiens) (UniProt Q9UNQ0)
Nature of the assay: CLD_ABCG2_24hr: CellzDirect (CLD) Gene Expression Assay for ABC Transporter (ABCG2) at 24 hours (AID 2283685). In outline:
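ABCG2 mRNA induction, read as gain of chemiluminescent signal over 0.2% DMSO, was measured by quantitative nuclease protection at 24 h. Cultured human liver hepatocytes were given fresh dosing solutions of test chemicals at several concentrations each day.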

Read-out in assay [14]: Cytochrome P450 2C9 (Homo sapiens) (UniProt P11712)
The assay can be described thus: CLD_CYP2C9_24hr: CellzDirect (CLD) Gene Expression Assay for xenobiotic metabolism (CYP2C9) at 24 hours (AID 2283688). In outline: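 Induction of CYP2C9 mRNA was quantified by quantitative nuclease protection assay (chemiluminescence), gain of signal versus 0.2% DMSO vehicle, 24 h after dosing. Human primary hepatocytes (two donors) received fresh chemical daily at multiple concentrations; morphology-based cytotoxicity flagged yes/no.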

Read-out in assay [15]: alkyl and aryl transferase (GSTA2), GSTA2 (gene 2939)
Nature of the assay: CLD_GSTA2_24hr: CellzDirect (CLD) Gene Expression Assay for alkyl and aryl transferase (GSTA2) at 24 hours (AID 2283693). In outline: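 GSTA2 transcript levels were quantified by quantitative nuclease protection assay in primary human hepatocytes 24 h after daily dosing with fresh solutions at multiple concentrations; 0.2% DMSO vehicle as baseline, cytotoxicity flagged morphologically.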

Read-out in assay [16]: xenobiotic metabolism (CYP1A2), CYP1A2 (gene 1544)
Nature of the assay: CLD_CYP1A2_24hr: CellzDirect (CLD) Gene Expression Assay for xenobiotic metabolism (CYP1A2) at 24 hours (AID 2283683). In outline: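 CYP1A2 mRNA induction measured by quantitative nuclease protection (chemiluminescent) in human primary hepatocytes 24 h after multi-concentration chemical dosing with daily fresh solutions. DMSO (0.2%) baseline; positive-direction fitting; morphology-based cytotoxicity noted.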

Results filed as inconclusive are left out. Active and inactive are the calls of the source. Rule for the calls, unless noted: active = hit-call score of the fitted dose curve at least 0.9, where 1 is the maximum; inconclusive = response in the unintended direction; inactive = score below 0.9.

Sequence of Cytochrome P450 2C19 (Homo sapiens) (P33261 whole entry, looked up): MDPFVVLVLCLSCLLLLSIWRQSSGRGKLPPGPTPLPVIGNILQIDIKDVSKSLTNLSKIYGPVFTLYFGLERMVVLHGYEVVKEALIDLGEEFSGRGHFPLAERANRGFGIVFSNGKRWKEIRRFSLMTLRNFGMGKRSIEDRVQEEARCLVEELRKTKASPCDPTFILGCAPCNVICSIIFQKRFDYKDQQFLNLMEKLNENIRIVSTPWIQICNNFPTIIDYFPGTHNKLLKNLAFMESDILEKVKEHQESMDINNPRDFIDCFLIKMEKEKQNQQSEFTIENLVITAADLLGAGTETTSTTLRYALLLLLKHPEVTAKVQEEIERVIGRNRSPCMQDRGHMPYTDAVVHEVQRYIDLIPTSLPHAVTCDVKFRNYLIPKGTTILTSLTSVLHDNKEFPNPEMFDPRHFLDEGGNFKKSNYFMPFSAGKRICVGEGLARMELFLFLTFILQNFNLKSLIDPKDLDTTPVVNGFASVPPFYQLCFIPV
Sequence of Broad substrate specificity ATP-binding cassette transporter ABCG2 (Homo sapiens) (Q9UNQ0 whole entry, looked up): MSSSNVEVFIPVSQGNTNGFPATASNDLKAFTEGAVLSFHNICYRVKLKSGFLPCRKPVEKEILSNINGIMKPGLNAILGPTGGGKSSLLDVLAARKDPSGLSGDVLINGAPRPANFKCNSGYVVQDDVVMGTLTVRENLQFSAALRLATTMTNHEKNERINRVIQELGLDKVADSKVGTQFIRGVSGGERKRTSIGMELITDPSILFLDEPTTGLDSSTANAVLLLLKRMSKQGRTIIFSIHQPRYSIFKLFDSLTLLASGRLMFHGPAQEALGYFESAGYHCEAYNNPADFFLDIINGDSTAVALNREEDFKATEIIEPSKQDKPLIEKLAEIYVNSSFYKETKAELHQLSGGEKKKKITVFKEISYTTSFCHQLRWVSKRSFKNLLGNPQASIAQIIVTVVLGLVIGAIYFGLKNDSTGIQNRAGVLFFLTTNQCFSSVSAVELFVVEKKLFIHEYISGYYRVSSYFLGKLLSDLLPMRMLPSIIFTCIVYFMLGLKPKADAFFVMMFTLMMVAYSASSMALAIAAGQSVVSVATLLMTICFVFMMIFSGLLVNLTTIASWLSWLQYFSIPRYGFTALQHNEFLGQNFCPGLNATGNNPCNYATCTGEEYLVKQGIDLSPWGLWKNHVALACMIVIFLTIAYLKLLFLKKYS
Sequence of Cytochrome P450 3A4 (Homo sapiens) (P08684 whole entry, looked up): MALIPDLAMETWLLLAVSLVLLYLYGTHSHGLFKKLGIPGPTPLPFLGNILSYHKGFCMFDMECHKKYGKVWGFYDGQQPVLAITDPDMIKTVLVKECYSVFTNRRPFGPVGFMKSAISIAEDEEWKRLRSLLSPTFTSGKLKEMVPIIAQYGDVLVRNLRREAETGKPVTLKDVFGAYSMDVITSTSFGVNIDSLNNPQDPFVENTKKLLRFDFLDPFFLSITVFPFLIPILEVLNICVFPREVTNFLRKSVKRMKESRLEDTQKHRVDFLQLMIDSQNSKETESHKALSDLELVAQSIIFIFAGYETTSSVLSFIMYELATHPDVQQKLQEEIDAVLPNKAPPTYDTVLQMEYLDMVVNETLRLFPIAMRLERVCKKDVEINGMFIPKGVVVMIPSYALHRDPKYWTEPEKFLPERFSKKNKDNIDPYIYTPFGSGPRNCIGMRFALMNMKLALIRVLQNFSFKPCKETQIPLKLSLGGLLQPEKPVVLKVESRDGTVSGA

One may read the AC50 as the midpoint of the concentration-response curve, whichever way the signal moves. As for `CC1=NNC(=O)N(/N=C/c2cccnc2)C1`, the result in [1], in assay [3], in assay [4], in assay [5], in assay [6] and in assay [7] was inactive. In addition, the outcome in [8] was inactive. In addition, the AC50 in assay [2] is 46.4 µM (active).

`CC1(C(=O)Nc2ccc(O)c(Cl)c2Cl)CCCCC1`: the result in [1], in assay [3], in assay [9], in assay [4], in [5] and in assay [10] was inactive. For the same compound, the compound was called inactive in assay [11] and in assay [8]. Besides, in [2], the AC50 was 10.1 µM (active).

As to `CN(C)[C@@H]1C(=O)C(C(N)=O)=C(O)[C@@]2(O)C(=O)C3=C(O)c4c(O)cccc4[C@@](C)(O)[C@H]3[C@H](O)[C@@H]12`, the outcome in [1], in assay [2], in assay [3], in assay [4], in assay [12] and in assay [5] was inactive. Also, the outcome in [7] was inactive.

Regarding `CN(C)C(=O)Nc1cccc(C(F)(F)F)c1`, the compound was classed as inactive in assay [1], in [2], in [3], in assay [9], in assay [13] and in [14]. Moreover, the compound was classed as inactive in assay [6] and in assay [11]. For the same compound, the half-maximal activity concentration (AC50) in assay [4] is 4.64 µM (active); in assay [5] it was 20 µM (active); in assay [7], 20 µM (active).

In the case of `CCCCOC(=O)[C@@H](C)Oc1ccc(Oc2ccc(C#N)cc2F)cc1`, the call in assay [1], in assay [3], in [4], in [5], in assay [15] and in assay [11] was inactive. Also, the compound was classed as inactive in [8]. Besides, the AC50 in assay [2] is 2.1 µM (active).

For `CCCCOC(=O)c1ccccc1C(=O)O`, the result in assay [1], in [2], in assay [16], in assay [13], in assay [7] and in [8] was inactive.

With `Nc1nc(N)nc(NC2CC2)n1`, the outcome in assay [1], in assay [2], in assay [3], in assay [13], in [4] and in assay [14] was inactive. The result in assay [5], in assay [6] and in [11] was inactive.

For `CCOP(=O)(SC(C)CC)N1CCSC1=O` (configuration not stated), the compound was classed as inactive in [1], in assay [2], in assay [9], in assay [13], in assay [14] and in assay [10]. Moreover, the compound was called inactive in [11]. For the same compound, the AC50 is 3.26 µM (active) in assay [4], 13.4 µM (active) in assay [5] and 5.18 µM (active) in assay [7].

For `Nc1c(Cl)cc([N+](=O)[O-])cc1Cl`, the call in assay [1], in assay [13], in assay [14], in [5], in assay [6] and in assay [11] was inactive. Further, the call in [7] was inactive. Besides, the AC50 is 76.3 µM (active) in assay [2] and 33.7 µM (active) in assay [4].

Values taken from PubChem BioAssay (EPA / NIEHS).
